PubChem BioAssay (NCATS)
Results filed as inconclusive are left out. A call without a number means that no potency is given here. Active and inactive are the calls of the source. The call rests on the fitted dose curve; in most records, active means well fitted inhibition curve with a large enough effect; inconclusive means small, poorly fitted or top-dose-only effect; inactive means flat fitted curve, though single readings scatter.

target: Calcium and integrin-binding protein 1 (Homo sapiens) (UniProt Q99828); test: Primary qHTS for Identification of Calcium Integrin Binding Protein 1 (CIB1) Competitor (AID 1508620); settings: CIB1-GST / FITC-alphaIIb peptide fluorescence polarization; series mostly up to 114 µM; further: top concentration of the series differs between compounds
Outline: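 Fluorescence polarization competition: GST-tagged CIB1 (1 uM final) preincubated with compound 15 min at room temperature, then FITC-labelled alphaIIb peptide (100 nM final) added. After 15 min at room temperature, polarization read at Ex 480/Em 540.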

Chain of Calcium and integrin-binding protein 1 (Homo sapiens) (Q99828 whole entry, looked up): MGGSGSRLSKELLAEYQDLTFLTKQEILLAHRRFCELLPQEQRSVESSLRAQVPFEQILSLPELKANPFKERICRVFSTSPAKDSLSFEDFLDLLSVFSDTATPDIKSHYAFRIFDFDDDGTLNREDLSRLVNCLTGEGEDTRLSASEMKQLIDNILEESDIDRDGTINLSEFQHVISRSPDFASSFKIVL

**Q.** How did the Potency turn out when `N#Cc1c(-c2ccc3c(c2)OCO3)no[n+]1[O-]` was run?
**A.** The Potency was “inactive”.

**Q.** How did the Potency turn out when `CC(=O)Nc1sc2c(c1-c1ccc(C#N)cc1)CCNC2` was run?
**A.** The Potency was “inactive”.

**Q.** Which Potency does the source give for `NC(=O)C1CCN(c2ncc(-c3ccc4c(c3)OC(F)(F)O4)s2)CC1` here?
**A.** The Potency was “inactive”.

**Q.** `Cc1cc2c(s1)c1cnn(Cc3ccc(F)c(C)c3)c(=O)c1n2C` was tested. Which Potency did it give?
**A.** Its Potency is “inactive”.

**Q.** For `NC(=O)C1CCN(c2ncc(-c3ccc(Br)cc3)s2)CC1`, which Potency is on record?
**A.** The Potency was “inactive”.

**Q.** How did the Potency turn out when `N=c1c2c(ncn1-c1ccccc1)Oc1ccc3ccccc3c1C2c1ccc2c(c1)OCO2` (centres undefined) was run?
**A.** The Potency was “inactive”.

**Q.** How did the Potency turn out when `O=C1c2ccccc2C(=O)N1c1nccs1` was run?
**A.** Its Potency is “inactive”.

**Q.** For `O=C(Nc1cc(F)cc(F)c1)Nc1nnc(-c2ccncc2)s1`, which Potency is on record?
**A.** The Potency was “inactive”.

**Q.** For `O=C(Nc1ccccc1)Nc1nc(Nc2cc(F)cc(F)c2)nc(NC2CCCC2)n1`, which Potency is on record?
**A.** Its Potency is “inactive”.

**Q.** Which Potency does the source give for `O=S(=O)(Nc1cccc2ccccc12)c1ccc(NCc2ccc(Br)cc2O)cc1` here?
**A.** Its Potency is “inactive”.

**Q.** With `O=S(=O)(Nc1ccc2ccccc2c1)c1ccc(NCc2ccc(Br)cc2O)cc1` as the molecule, how does the Potency read?
**A.** Its Potency is “inactive”.

**Q.** `NC(=O)C1CCN(c2nc(-c3ccc(N)cc3)cs2)CC1` was tested. Which Potency did it give?
**A.** The Potency was “inactive”.

**Q.** For `O=C(CSc1nnc(-c2cccc([S+](=O)([O-])N3CCCC3)c2)n1-c1ccccc1)Nc1cccc(F)c1`, which Potency is on record?
**A.** Its Potency is “inactive”.

**Q.** Which Potency does the source give for `CC(=O)NC(c1cc(F)c2cccnc2c1O)C(C)C` (centres undefined) here?
**A.** Its Potency is “inactive”.

**Q.** `O=C(Nc1cccnc1)C1CCCCC1` was tested. Which Potency did it give?
**A.** Its Potency is “inactive”.

**Q.** For `Cc1ccccc1CSc1nc2ncc(Br)cc2[nH]1`, which Potency is on record?
**A.** The Potency was “inactive”.

**Q.** For `Nc1cc(-c2nc(Nc3ccc(F)c(F)c3)c3ccccc3n2)ccn1`, which Potency is on record?
**A.** The Potency was “inactive”.

**Q.** Which Potency does the source give for `O=C(Nc1ccc(Cl)c(Cl)c1)Nc1nnc(NC2CCNCC2)s1` here?
**A.** The Potency was “inactive”.

**Q.** Which Potency does the source give for `S=P(c1ccccc1)(c1ccccc1)c1c[n+](C/C=C/c2ccccc2)c2ccccn12` here?
**A.** The Potency was “inactive”.
